Measured values reported in PubChem BioAssay (NCATS).
Results filed as inconclusive are left out. Entries that show only a call come without a potency. A number with no mark means an inactive call. Active and inactive are the calls of the source. Calls come from the whole dose curve; as a rule, active = well fitted cell-killing curve with a large enough effect; inconclusive = small, poorly fitted or top-dose-only effect, or effect the other way; inactive = flat fitted curve, though single readings scatter.

Test system: C33A
Assay: Primary qHTS to identify gynecologic anti-cancer compounds using libraries of approved drugs and bioactive compounds (AID 1345084); note: nearly all actives have a fitted effect of over 55% in size
Conditions: Gynecologic cancer cell panel viability, ATPlite luminescence, 48 h; series mostly up to 57.5 µM
Summary of the method: (§1)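 Cells, 1,000 per well, were allowed to settle for 16 h at 37 C before compound addition. Five concentrations were tested for 48 h, and viability was read by ATPlite luminescence after 15 min at room temperature.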
Potency is the fitted concentration of half-maximal effect.

With COc1ccc(S(=O)(=O)Nc2cc(Cl)cc(Cl)c2OC)cc1N1CCNCC1 as the compound, how does the Potency read?
Its Potency is “inactive”.

Which Potency does the source give for CC(=O)O[C@H]1[C@@]2(O)C[C@H](C)[C@H](OC(=O)c3ccccc3)[C@@H]2[C@@H](OC(=O)CO)[C@]2(OC(C)=O)C[C@H]3C(=O)C(C)(C)C[C@@H]3[C@@]1(C)[C@H]2OC(C)=O here?
The Potency was “inactive”.

Which Potency does the source give for COc1ccc2cc(-c3cc(-c4cc(Cl)cc(Cl)c4)nn3C(C)c3ccc(C(=O)NCCC(=O)O)cc3)ccc2c1 (centres undefined) here?
The Potency was “inactive”.

For CCCCC1CCC(c2nc(-c3ccncc3)no2)CC1 (centres undefined), which Potency is on record?
Its Potency is “inactive”.

Which Potency does the source give for CC(C)CCCCC(=O)N[C@@H](CO)C(=O)N[C@@H](CC(C)C)C(=O)[C@@]1(CO)CO1 here?
The Potency was “inactive”.

With COc1ccc(NC(=O)c2ccc(-c3ccc(C(=N)N)cc3C)cc2)cc1N1CCN(C)CC1 as the compound, how does the Potency read?
The Potency was “inactive”.

Which Potency does the source give for CC(C)(Cc1nc(-c2ccc(O)cn2)no1)C(=O)NC1=C(C(=O)O)CCCC1 here?
Its Potency is “inactive”.

How did the Potency turn out when CCCN(CCc1ccsc1)C1CCc2c(O)cccc2C1 (centres undefined) was run?
The Potency was “inactive”.

For CCn1c(=O)n([C@H]2CCCN(c3nccc(-c4cc5ccccc5o4)n3)C2)c2ccccc21, which Potency is on record?
The Potency was “inactive”.

CC(=O)OC1CC(C)(C(=O)O)CC2C3=CC(=O)C4C5(C)CCC(OC6OC(C(=O)O)C(O)C(O)C6OC6OC(C(=O)O)C(O)C(O)C6O)C(C)(C)C5CCC4(C)C3(C)CCC12C (centres undefined) was tested. Which activity change, negative = cytotoxicity did it give?
Its activity change, negative = cytotoxicity is 10.4% [at 11.6 µM].

Which Potency does the source give for COC1=CC(=O)C=C(C)C12Oc1c(Cl)c(OC)cc(OC)c1C2=O (centres undefined) here?
Its Potency is “inactive”.

For O=C(Nc1ccn(Cc2ccc(O)cc2C(F)(F)F)n1)c1c(F)cccc1F, which Potency is on record?
Its Potency is “inactive”.

How did the Potency turn out when Cc1cccc(N2CCN(C(=O)c3cc(S(=O)(=O)N(C)C)ccc3N3CCCC3)CC2)c1C was run?
The Potency was “inactive”.

For COC(=O)c1ccnc(-c2cc(C(=O)Nc3ccc(C4(N)CC4)cc3)ccn2)c1, which Potency is on record?
The Potency was “inactive”.

How did the Potency turn out when COc1ccc(CCO[C@@H]2O[C@H](CO[C@H]3OC[C@](O)(CO)[C@H]3O)[C@@H](OC(=O)/C=C/c3ccc(O)c(O)c3)[C@H](O[C@@H]3O[C@@H](C)[C@H](O)[C@@H](O)[C@H]3O)[C@H]2O)cc1OC was run?
The Potency was “inactive”.

Which Potency does the source give for CC(C)(C)c1ccc(C(=O)Nc2cn3cc(-n4ccnc4)ccc3n2)cc1 here?
The Potency was “inactive”.

Which Potency does the source give for C[C@@H](NC(=O)C(=O)c1c[nH]c2ccc([N+](=O)[O-])cc12)c1ccccc1 here?
The Potency was “inactive”.

How did the Potency turn out when COc1ccc(NC(=O)c2ccc(-c3ccc(-c4nnc(C)o4)cc3C)cc2)cc1N1CCN(C)CC1 was run?
The Potency was “inactive”.

How did the Potency turn out when C=C1C(=O)OC2CC(C)C(CCC(C)O)=CCC12 (centres undefined) was run?
Its Potency is “inactive”.

CC(C)Nc1nc(Nc2ccccc2)nc(-c2ccccc2)n1 was tested. Which Potency did it give?
The Potency was “inactive”.

With O=C(NCCCNc1nc(Nc2cccc(CN3CCOCC3)c2)ncc1C1CC1)C1CCC1 as the compound, how does the Potency read?
The Potency was “inactive”.

How did the Potency turn out when Cc1cc2c(N3CCCC3)nc(N3CCCC3)nc2n1C was run?
Its Potency is “inactive”.

How did the Potency turn out when Cc1cc(OCCCS(C)(=O)=O)cc(C)c1-c1cccc(COc2ccc(C3=CC(=O)NS3=O)cc2)c1 (centres undefined) was run?
The Potency was “inactive”.

For O=C(c1cc(Cc2n[nH]c(=O)c3ccccc23)ccc1F)N1CCCNCC1, which Potency is on record?
Its Potency is “inactive”.

How did the Potency turn out when CCNC1(C(N)=O)CCN(c2ncnc3c2nc(-c2ccccc2Cl)n3-c2ccc(Cl)cc2)CC1 was run?
The Potency was “inactive”.

For CCCOc1ccc(S(=O)(=O)N2CCN(CCO)CC2)cc1-c1nc2c(CCC)cn(CC)c2c(=O)[nH]1, which Potency is on record?
Its Potency is “inactive”.

Which Potency does the source give for CN1CCN(C2=Nc3ccccc3Nc3ccc(OS(=O)(=O)C(F)(F)F)cc32)CC1 here?
Its Potency is “inactive”.

CCOc1ccc(CCNC(=O)c2cc3sc(Cl)cc3n2C)cc1OCC was tested. Which Potency did it give?
The Potency was “inactive”.

NS(=O)(=O)c1ccc(NC(=O)Nc2ccc(F)cc2)cc1 was tested. Which Potency did it give?
Its Potency is “inactive”.

Which Potency does the source give for O=C(Nc1cccnc1)c1cc(-c2ccnc(F)c2)ccc1OCc1ccccc1 here?
The Potency was “inactive”.

Which Potency does the source give for Cc1cc(C)c(-n2cc(C)c3c(Cl)nc(C)nc32)c(C)c1 here?
Its Potency is “inactive”.

With Cc1cc(C)c(S(=O)(=O)n2cc(C)cc2C)c(C)c1 as the compound, how does the Potency read?
Its Potency is “inactive”.

With O=C(c1ccc(OC(F)F)c(C#Cc2ccccn2)c1)N1Cc2cccnc2C1 as the compound, how does the Potency read?
The Potency was “inactive”.

How did the Potency turn out when CC1=C(C(=O)Nc2cc(Cl)ccc2Cl)C(c2ccco2)C2=C(CCCC2=O)N1 (centres undefined) was run?
The Potency was “inactive”.

Which Potency does the source give for COc1ccc2c(NC(=O)Nc3cccc(C(F)(F)F)n3)ccnc2c1 here?
The Potency was “inactive”.

For CC[C@H](C)/C=C(C)/C=C/C1=CC2=CC(=O)[C@]3(C)OC(=O)[C@@H](C(C)=O)[C@@H]3C2=CO1, which Potency is on record?
The Potency was “inactive”.

Which Potency does the source give for C=C1C(=O)O[C@@H]2[C@H]1CC[C@H](C)[C@]1(CCC(=O)O1)C2(C)O (some centres undefined) here?
The Potency was “inactive”.

With CN1CCN(c2ccc(-c3cccc(CN4CCOCC4)c3)cc2NC(=O)c2c[nH]c(=O)cc2C(F)(F)F)CC1 as the compound, how does the Potency read?
Its Potency is “inactive”.

Which Potency does the source give for CC(C)OC(=O)N1CCC(Oc2ncnc3c2cnn3-c2ccc(S(C)(=O)=O)cc2F)CC1 here?
The Potency was “inactive”.

Test system: CAOV3
Assay: as above
Conditions: Gynecologic cancer cell panel viability, ATPlite luminescence, 48 h; series mostly up to 57.5 µM
Summary of the method: as §1

For COc1ccc(S(=O)(=O)Nc2cc(Cl)cc(Cl)c2OC)cc1N1CCNCC1, which Potency is on record?
The Potency was “inactive”.

For CC(=O)O[C@H]1[C@@]2(O)C[C@H](C)[C@H](OC(=O)c3ccccc3)[C@@H]2[C@@H](OC(=O)CO)[C@]2(OC(C)=O)C[C@H]3C(=O)C(C)(C)C[C@@H]3[C@@]1(C)[C@H]2OC(C)=O, which Potency is on record?
The Potency was “inactive”.

Which Potency does the source give for COc1ccc2cc(-c3cc(-c4cc(Cl)cc(Cl)c4)nn3C(C)c3ccc(C(=O)NCCC(=O)O)cc3)ccc2c1 (centres undefined) here?
Its Potency is “inactive”.

With COc1ccc(NC(=O)c2ccc(-c3ccc(C(=N)N)cc3C)cc2)cc1N1CCN(C)CC1 as the compound, how does the Potency read?
The Potency was “inactive”.

CC(C)(Cc1nc(-c2ccc(O)cn2)no1)C(=O)NC1=C(C(=O)O)CCCC1 was tested. Which Potency did it give?
The Potency was “inactive”.

With CCn1c(=O)n([C@H]2CCCN(c3nccc(-c4cc5ccccc5o4)n3)C2)c2ccccc21 as the compound, how does the Potency read?
Its Potency is “inactive”.

With COC1=CC(=O)C=C(C)C12Oc1c(Cl)c(OC)cc(OC)c1C2=O (centres undefined) as the compound, how does the Potency read?
Its Potency is “inactive”.

Which Potency does the source give for O=C(Nc1ccn(Cc2ccc(O)cc2C(F)(F)F)n1)c1c(F)cccc1F here?
The Potency was “inactive”.

With Cc1cccc(N2CCN(C(=O)c3cc(S(=O)(=O)N(C)C)ccc3N3CCCC3)CC2)c1C as the compound, how does the Potency read?
The Potency was “inactive”.

Which Potency does the source give for COC(=O)c1ccnc(-c2cc(C(=O)Nc3ccc(C4(N)CC4)cc3)ccn2)c1 here?
Its Potency is “inactive”.

How did the Potency turn out when CC(C)(C)c1ccc(C(=O)Nc2cn3cc(-n4ccnc4)ccc3n2)cc1 was run?
The Potency was “inactive”.

C[C@@H](NC(=O)C(=O)c1c[nH]c2ccc([N+](=O)[O-])cc12)c1ccccc1 was tested. Which Potency did it give?
Its Potency is “inactive”.

With C=C1C(=O)OC2CC(C)C(CCC(C)O)=CCC12 (centres undefined) as the compound, how does the Potency read?
The Potency was “inactive”.

CC(C)Nc1nc(Nc2ccccc2)nc(-c2ccccc2)n1 was tested. Which Potency did it give?
The Potency was “inactive”.

How did the Potency turn out when O=C(NCCCNc1nc(Nc2cccc(CN3CCOCC3)c2)ncc1C1CC1)C1CCC1 was run?
Its Potency is 11.2 µM (active).

Which Potency does the source give for Cc1cc2c(N3CCCC3)nc(N3CCCC3)nc2n1C here?
Its Potency is “inactive”.

How did the Potency turn out when Cc1cc(OCCCS(C)(=O)=O)cc(C)c1-c1cccc(COc2ccc(C3=CC(=O)NS3=O)cc2)c1 (centres undefined) was run?
The Potency was “inactive”.

How did the Potency turn out when O=C(c1cc(Cc2n[nH]c(=O)c3ccccc23)ccc1F)N1CCCNCC1 was run?
The Potency was “inactive”.

How did the Potency turn out when CCNC1(C(N)=O)CCN(c2ncnc3c2nc(-c2ccccc2Cl)n3-c2ccc(Cl)cc2)CC1 was run?
The Potency was “inactive”.

CCCOc1ccc(S(=O)(=O)N2CCN(CCO)CC2)cc1-c1nc2c(CCC)cn(CC)c2c(=O)[nH]1 was tested. Which Potency did it give?
The Potency was “inactive”.

For CN1CCN(C2=Nc3ccccc3Nc3ccc(OS(=O)(=O)C(F)(F)F)cc32)CC1, which Potency is on record?
Its Potency is “inactive”.

Which Potency does the source give for CCOc1ccc(CCNC(=O)c2cc3sc(Cl)cc3n2C)cc1OCC here?
The Potency was “inactive”.

With NS(=O)(=O)c1ccc(NC(=O)Nc2ccc(F)cc2)cc1 as the compound, how does the Potency read?
The Potency was “inactive”.

With O=C(c1ccc(OC(F)F)c(C#Cc2ccccn2)c1)N1Cc2cccnc2C1 as the compound, how does the Potency read?
The Potency was “inactive”.

How did the Potency turn out when CC1=C(C(=O)Nc2cc(Cl)ccc2Cl)C(c2ccco2)C2=C(CCCC2=O)N1 (centres undefined) was run?
The Potency was “inactive”.

With COc1ccc2c(NC(=O)Nc3cccc(C(F)(F)F)n3)ccnc2c1 as the compound, how does the Potency read?
The Potency was “inactive”.

With CC[C@H](C)/C=C(C)/C=C/C1=CC2=CC(=O)[C@]3(C)OC(=O)[C@@H](C(C)=O)[C@@H]3C2=CO1 as the compound, how does the Potency read?
Its Potency is “inactive”.

How did the Potency turn out when C=C1C(=O)O[C@@H]2[C@H]1CC[C@H](C)[C@]1(CCC(=O)O1)C2(C)O (some centres undefined) was run?
The Potency was “inactive”.

With CN1CCN(c2ccc(-c3cccc(CN4CCOCC4)c3)cc2NC(=O)c2c[nH]c(=O)cc2C(F)(F)F)CC1 as the compound, how does the Potency read?
The Potency was “inactive”.

CC(C)OC(=O)N1CCC(Oc2ncnc3c2cnn3-c2ccc(S(C)(=O)=O)cc2F)CC1 was tested. Which Potency did it give?
The Potency was “inactive”.
